About 79,000 compounds went through this panel and 15% of them were active in at least one assay; those are over-represented in the sample as a whole. Calls of active or inactive are those of the source. No stated cut-off is given here; in the data, active means growth inhibition above about 70%; inactive means the rest.
Tests used:
[1] = NCI Yeast Anticancer Drug Screen. Data for the rad52 strain (AID 147);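 further: 0% = growth of vehicle-treated control cultures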; details: S. cerevisiae rad52 mutant growth inhibition, active compounds read high
Procedure, shortened: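 DNA repair-defective yeast; compound exposure; growth scored against vehicle controls.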

[2] = NCI Yeast Anticancer Drug Screen. Data for the wt1 strain (AID 149);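 further: 0% = growth of vehicle-treated wt1 cultures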; details: S. cerevisiae wt1 strain (SPY 50644) growth inhibition, active compounds read high
Procedure, shortened: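 Vehicle-normalised growth inhibition; strain wt1; compound exposure.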

[3] = NCI Yeast Anticancer Drug Screen. Data for the rad50EPP+ strain (AID 151);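 further: 0% = growth of vehicle-treated control cultures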; details: S. cerevisiae rad50 mutant strain, active compounds read high
Procedure, shortened: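 rad50EPP+ yeast treated with test compounds. Readout: growth vs vehicle control.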

[4] = NCI Yeast Anticancer Drug Screen. Data for the mgt1 strain (AID 153); details: S. cerevisiae mgt1 mutant growth inhibition, active compounds read high
Procedure, shortened: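 Growth inhibition relative to vehicle controls was scored for the mgt1 yeast strain after compound exposure.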

[5] = NCI Yeast Anticancer Drug Screen. Data for the rad50 strain (AID 155);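 further: 0% = growth of vehicle-only cultures of the same strain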; details: S. cerevisiae rad50 strain growth inhibition, active compounds read high
Procedure, shortened: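 A DNA repair-deficient yeast mutant serves as the test organism; compound-induced growth inhibition is calculated against vehicle-treated cells.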

[6] = NCI Yeast Anticancer Drug Screen. Data for the mec2-1 strain (AID 157); details: S. cerevisiae mec2-1 strain, active compounds read high
Procedure, shortened: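 Growth inhibition is read against vehicle-treated controls after compound exposure of the mec2-1 yeast strain, which is defective in DNA damage repair or cell cycle control.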

[7] = NCI Yeast Anticancer Drug Screen. Data for the rad14 strain (AID 159);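 further: 0% = growth of vehicle-treated control cultures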; details: S. cerevisiae rad14 strain growth inhibition, active compounds read high
Procedure, shortened: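 Vehicle-treated cultures served as the baseline for growth inhibition of a DNA repair-mutant yeast strain exposed to each compound.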

[8] = NCI Yeast Anticancer Drug Screen. Data for the sgs1 mgt1 strain (AID 161);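 further: 0% = growth of cultures given vehicle only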; details: S. cerevisiae sgs1 mgt1 strain, active compounds read high
Procedure, shortened: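 Yeast cells carrying a defined DNA-repair defect were exposed to test compounds. Growth inhibition was measured relative to vehicle-treated controls.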

[9] = NCI Yeast Anticancer Drug Screen. Data for the CLN2oe strain (AID 163);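 further: 0% = growth of vehicle-only control cultures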; details: S. cerevisiae CLN2oe strain, active compounds read high
Procedure, shortened: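 Compound-treated yeast; growth vs vehicle ctrl = % inhibition. Genetically altered strain (cell-cycle control).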

[10] = NCI Yeast Anticancer Drug Screen. Data for the cln2 rad14 strain (AID 165);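 further: 0% = growth equal to vehicle treated cultures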; details: S. cerevisiae cln2 rad14 strain, active compounds read high
Procedure, shortened: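 Growth inhibition, relative to vehicle-treated controls, is the read-out. The test organism is a yeast strain with defined genetic alterations, cln2 rad14.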

[11] = NCI Yeast Anticancer Drug Screen. Data for the bub3 strain (AID 167); details: S. cerevisiae bub3 mutant strain, active compounds read high
Procedure, shortened: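 Inhibition values come from growth of compound-treated mutant yeast normalised to vehicle-treated controls.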

[12] = NCI Yeast Anticancer Drug Screen. Data for the wt2 strain (AID 169);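 further: 0% = growth of vehicle-treated yeast cultures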; details: S. cerevisiae wt2 strain growth inhibition, active compounds read high
Procedure, shortened: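 Compound exposure of yeast; growth compared with vehicle controls; inhibition reported.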

[13] = NCI Yeast Anticancer Drug Screen. Data for the mlh1 strain (AID 171);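 further: 0% = growth of vehicle-treated control cultures of the same strain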; details: S. cerevisiae mlh1 strain growth inhibition, active compounds read high
Procedure, shortened: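 Compounds are applied to a genetically altered yeast strain, and its growth is compared with that of vehicle-treated cultures to give percent inhibition.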

[14] = NCI Yeast Anticancer Drug Screen. Data for the sgs1 strain (AID 173);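 further: 0% = growth of vehicle-only control cultures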; details: S. cerevisiae sgs1 mutant, active compounds read high
Procedure, shortened: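 Compounds applied to genetically altered yeast; growth compared with vehicle-treated cultures to give % inhibition.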

[15] = NCI Yeast Anticancer Drug Screen. Data for the mlh1 rad18 strain (AID 175); details: S. cerevisiae mlh1 rad18 strain growth inhibition, active compounds read high
Procedure, shortened: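 Cells of a genetically altered yeast strain, deficient in DNA damage repair, were treated with compound. Their growth was then compared with that of vehicle-treated cultures to give inhibition.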

[16] = at 5.0 µM (retest, dose inferred, filed as 0.5)
[17] = at 50.0 µM (retest, dose inferred, filed as 5.0)

Measured: growth inhibition

CNC1C(OC2C(OC3C(O)C(O)C(N=C(N)N)C(O)C3N=C(N)N)OC(C)C2(O)CO)OC(CO)C(O)C1O (stereo not drawn)
inactive: [1]; at 1.2 µM -3% | [1]; at 3.7 µM 1% | [1]; at 11.0 µM 2% | [1]; at 33.0 µM 28% | [1]; at 100.0 µM -7% | [2]; at 1.2 µM 4% | [2]; at 3.7 µM -4% | [2]; at 11.0 µM -4% | [2]; at 33.0 µM 10% | [2]; at 100.0 µM -4% | [3]; at 1.2 µM -2% | [3]; at 3.7 µM 4% | [3]; at 11.0 µM -2% | [3]; at 33.0 µM -3% | [3]; at 100.0 µM -10% | [4]; at 1.2 µM 0% | [4]; at 3.7 µM 7% | [4]; at 11.0 µM -6% | [4]; at 33.0 µM 17% | [4]; at 100.0 µM -9% | [5]; at 1.2 µM -2% | [5]; at 3.7 µM 7% | [5]; [16] -19% | [5]; at 11.0 µM 4% | [5]; at 33.0 µM 31% | [5]; [17] -6% | [5]; at 100.0 µM -11% | [6]; at 1.2 µM -2% | [6]; at 3.7 µM -1% | [6]; [16] -15% | [6]; at 11.0 µM -3% | [6]; at 33.0 µM 10% | [6]; [17] 19% | [6]; at 100.0 µM -3% | [7]; at 1.2 µM -2% | [7]; at 3.7 µM 4% | [7]; at 11.0 µM -2% | [7]; at 33.0 µM 32% | [7]; at 100.0 µM -9% | [8]; [16] 19% | [8]; [17] -6% | [9]; at 1.2 µM -7% | [9]; at 3.7 µM -6% | [9]; at 11.0 µM -2% | [9]; at 33.0 µM 16% | [9]; at 100.0 µM -12% | [10]; [16] 11% | [10]; [17] 59% | [11]; at 1.2 µM -2% | [11]; at 3.7 µM -1% | [11]; [16] 5% | [11]; at 11.0 µM 12% | [11]; at 33.0 µM 45% | [11]; [17] 2% | [11]; at 100.0 µM -9% | [12]; at 1.2 µM -3% | [12]; at 3.7 µM 0% | [12]; at 11.0 µM -1% | [12]; at 33.0 µM 34% | [12]; at 100.0 µM -6% | [13]; at 1.2 µM -2% | [13]; at 3.7 µM -4% | [13]; at 11.0 µM 2% | [13]; at 33.0 µM 11% | [13]; at 100.0 µM 10% | [14]; at 1.2 µM -1% | [14]; at 3.7 µM 1% | [14]; at 11.0 µM 2% | [14]; at 33.0 µM 35% | [14]; at 100.0 µM 46% | [15]; [16] 12% | [15]; [17] 7%
active: [5]; at 50.0 µM 91.3% | [6]; at 50.0 µM 93.5% | [8]; at 50.0 µM 91.8% | [10]; at 50.0 µM 81.8% | [11]; at 50.0 µM 93.5% | [15]; at 50.0 µM 93.1%

O=C(NCCCCCCCN1CCCCCCC1)C(C1CCCCC1)C1CCCCC1
active: [1]; at 11.0 µM 89% | [1]; at 33.0 µM 98% | [1]; at 100.0 µM 99% | [2]; at 33.0 µM 97% | [2]; at 100.0 µM 98% | [4]; at 3.7 µM 83% | [4]; at 11.0 µM 97% | [4]; at 33.0 µM 98% | [4]; at 100.0 µM 99% | [5]; at 11.0 µM 81% | [5]; at 33.0 µM 98% | [5]; [17] 99% | [5]; at 50.0 µM 99.3% | [5]; at 100.0 µM 98% | [6]; at 11.0 µM 85% | [6]; at 33.0 µM 98% | [6]; [17] 97% | [6]; at 50.0 µM 94.2% | [6]; at 100.0 µM 99% | [7]; at 1.2 µM 72% | [7]; at 3.7 µM 75% | [7]; at 11.0 µM 97% | [7]; at 33.0 µM 99% | [7]; at 100.0 µM 99% | [8]; [17] 98% | [8]; at 50.0 µM 99% | [9]; at 11.0 µM 92% | [9]; at 33.0 µM 97% | [9]; at 100.0 µM 98% | [10]; [17] 98% | [10]; at 50.0 µM 96.5% | [11]; at 11.0 µM 95% | [11]; at 33.0 µM 97% | [11]; [17] 99% | [11]; at 50.0 µM 99% | [11]; at 100.0 µM 98%
inactive: [1]; at 1.2 µM 40% | [1]; at 3.7 µM 52% | [2]; at 1.2 µM 18% | [2]; at 3.7 µM 26% | [2]; at 11.0 µM 61% | [3]; at 1.2 µM 0% | [3]; at 3.7 µM -1% | [3]; at 11.0 µM 4% | [3]; at 33.0 µM 16% | [3]; at 100.0 µM 41% | [4]; at 1.2 µM 64% | [5]; at 1.2 µM 41% | [5]; at 3.7 µM 45% | [5]; [16] 35% | [6]; at 1.2 µM 43% | [6]; at 3.7 µM 39% | [6]; [16] 29% | [8]; [16] 36% | [9]; at 1.2 µM 53% | [9]; at 3.7 µM 65% | [10]; [16] 62% | [11]; at 1.2 µM 65% | [11]; at 3.7 µM 66% | [11]; [16] 27%
